Measurements: PubChem BioAssay (EPA / NIEHS)
Inconclusive results are not listed. The source holds several records for some structures; these can differ, active in one and inactive in another. Calls of active or inactive are those of the source. How the source made its calls, unless noted: active means hit-call score of the fitted dose curve at least 0.9, where 1 is the maximum; inactive means score below 0.9.

Experiments:
[1] = target: Transcription factor Sp1 (Homo sapiens) (UniProt P08047); assay: ATG_Sp1_CIS: Attagene CIS-FACTORIAL HepG2 Assay for human Specificity Protein 1 (Sp1) (AID 2282961); conditions: HepG2 Sp1 cis-reporter transcription, actives raise or lower the signal
Sequence of Transcription factor Sp1 (Homo sapiens) (P08047 whole entry, looked up): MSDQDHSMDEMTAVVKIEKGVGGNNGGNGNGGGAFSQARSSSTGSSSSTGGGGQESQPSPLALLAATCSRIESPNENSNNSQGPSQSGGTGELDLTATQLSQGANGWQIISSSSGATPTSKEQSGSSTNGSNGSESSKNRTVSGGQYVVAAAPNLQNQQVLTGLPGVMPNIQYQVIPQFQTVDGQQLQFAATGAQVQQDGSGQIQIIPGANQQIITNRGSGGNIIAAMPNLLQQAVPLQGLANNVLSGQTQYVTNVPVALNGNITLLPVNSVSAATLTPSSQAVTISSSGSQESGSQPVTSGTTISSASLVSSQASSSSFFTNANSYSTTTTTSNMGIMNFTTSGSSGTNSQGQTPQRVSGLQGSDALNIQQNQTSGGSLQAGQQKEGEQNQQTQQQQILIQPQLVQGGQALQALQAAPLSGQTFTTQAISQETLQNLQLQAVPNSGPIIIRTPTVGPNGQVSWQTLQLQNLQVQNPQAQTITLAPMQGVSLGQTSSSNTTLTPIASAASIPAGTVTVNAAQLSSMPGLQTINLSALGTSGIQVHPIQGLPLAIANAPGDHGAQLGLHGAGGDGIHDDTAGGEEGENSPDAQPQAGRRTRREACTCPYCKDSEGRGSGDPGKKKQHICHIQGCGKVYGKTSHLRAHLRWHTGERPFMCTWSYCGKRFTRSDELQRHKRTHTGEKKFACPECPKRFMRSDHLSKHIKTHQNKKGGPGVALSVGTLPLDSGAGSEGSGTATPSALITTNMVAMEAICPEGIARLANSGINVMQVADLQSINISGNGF
How it was run: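 After transient transfection of HepG2 cells with cis-promoter reporter units and 24 h chemical treatment, reporter transcripts were quantified by RT-PCR and capillary electrophoresis fluorescence. Gain- and loss-of-signal fitted against DMSO.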

[2] = ATG_SREBP_CIS: Attagene CIS-FACTORIAL HepG2 Assay for human Sterol Regulatory Element Binding (SREBP) (AID 2282962); conditions: HepG2 Attagene cis-factorial SREBP reporter, mRNA; actives raise or lower the signal
How it was run: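 mRNA induction of transfected cis-promoter reporters in HepG2 cells, 24 h post-dose. Detection: RT-PCR with 6-FAM-labelled products, HpaI digest, capillary electrophoresis. DMSO served as negative control and baseline.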

[3] = ATG_TA_CIS: Attagene CIS-FACTORIAL HepG2 Assay for human TA Basal Promoter (AID 2282964); conditions: HepG2 Attagene CIS-factorial TA basal promoter reporter; actives raise or lower the signal
How it was run: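 Transfected HepG2, 24 h compound exposure; RNA → RT-PCR → FAM primer extension → HpaI cut → CE fluorescence. Gain/loss-of-signal fitted against DMSO negative control. Background-control readout.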

[4] = ATG_TCF_b_cat_CIS: Attagene CIS-FACTORIAL HepG2 Assay for human T-Cell-Factor with beta-catenin (TCF/b-cat) (AID 2282965); conditions: HepG2 TCF/beta-catenin cis-reporter transcription, actives raise or lower the signal
How it was run: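 Cells of the HepG2 line carry transiently transfected reporter units whose promoters respond to endogenous factors. Twenty-four hours post-dosing, reporter mRNA induction is measured by fluorescent RT-PCR and capillary electrophoresis, with DMSO as baseline.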

[5] = ATG_TAL_CIS: Attagene CIS-FACTORIAL HepG2 Assay for human TAL Basal Promoter (AID 2282966); conditions: HepG2 Attagene cis-factorial TAL promoter reporter; actives raise or lower the signal;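 further: background control endpoint measuring basal TAL promoter reporter mRNA not a specific factor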
How it was run: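 In this cell-based multiplex, HepG2 liver cells bearing cis-promoter reporter constructs are dosed for 24 hours. Total RNA is reverse-transcribed and amplified, labelled fragments are sized by capillary electrophoresis, and signal changes are fitted bidirectionally versus DMSO.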

[6] = ATG_TGFb_CIS: Attagene CIS-FACTORIAL HepG2 Assay for human Transforming Growth Factor (TGF) (AID 2282967); conditions: HepG2 Attagene CIS TGFb reporter, mRNA transcription; actives raise or lower the signal
How it was run: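 Readout: fluorescently labeled reporter cDNA fragments resolved by capillary electrophoresis after RT-PCR. Transfected HepG2 cells dosed for 24 h; endogenous TF activity at TGFB1-linked cis element; gain or loss fitted relative to DMSO.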

[7] = ATG_VDRE_CIS: Attagene CIS-FACTORIAL HepG2 Assay for human Vitamin D Receptor Element (VDRE) (AID 2282968); conditions: HepG2 VDRE cis-reporter transcription, actives raise or lower the signal
How it was run: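 Cell-based multiplexed reporter format in human liver HepG2 cells, 24 h post-dose. Fluorescence from capillary electrophoresis of reporter cDNA gives the signal, with DMSO as negative control and baseline.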

[8] = target: Estrogen receptor (Homo sapiens) (UniProt P03372); assay: ATG_ERa_TRANS: Attagene TRANS-FACTORIAL HepG2 Assay for human Estrogen Receptor alpha (ERa) (AID 2282970; active means hit-call score of the fitted dose curve at least 0.9, where 1 is the maximum); conditions: HepG2 Attagene TRANS ERa GAL4 reporter, mRNA
Sequence of Estrogen receptor (Homo sapiens) (P03372 whole entry, looked up, the tested form may be a part): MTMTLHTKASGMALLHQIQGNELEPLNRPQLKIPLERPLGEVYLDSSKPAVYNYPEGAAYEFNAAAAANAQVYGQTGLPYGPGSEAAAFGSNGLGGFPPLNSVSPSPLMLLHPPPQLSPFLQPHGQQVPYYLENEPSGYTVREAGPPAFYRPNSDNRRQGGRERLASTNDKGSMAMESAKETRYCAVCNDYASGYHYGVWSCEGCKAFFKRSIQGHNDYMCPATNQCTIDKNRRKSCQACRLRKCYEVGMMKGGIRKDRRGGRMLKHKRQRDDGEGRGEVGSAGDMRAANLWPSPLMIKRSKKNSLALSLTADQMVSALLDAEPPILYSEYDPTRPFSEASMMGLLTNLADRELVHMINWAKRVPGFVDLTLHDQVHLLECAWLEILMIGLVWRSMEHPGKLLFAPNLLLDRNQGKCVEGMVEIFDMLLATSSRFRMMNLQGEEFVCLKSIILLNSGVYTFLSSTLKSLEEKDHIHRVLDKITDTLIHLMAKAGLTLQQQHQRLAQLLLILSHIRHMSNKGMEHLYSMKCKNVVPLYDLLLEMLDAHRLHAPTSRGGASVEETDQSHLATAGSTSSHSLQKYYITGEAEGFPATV
How it was run: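 After 24 h of compound treatment, RNA from HepG2 cells bearing transfected GAL4-UAS reporter constructs is converted to cDNA, amplified and fluorescently labelled. Capillary electrophoresis resolves the ERa-linked reporter; DMSO serves as negative control.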

[9] = target: Nuclear receptor subfamily 1 group I member 3 (Homo sapiens) (UniProt Q14994); assay: ATG_CAR_TRANS: Attagene TRANS-FACTORIAL HepG2 Assay for human Constitutive Androstane Receptor (CAR) (AID 2282969; active means hit-call score of the fitted dose curve at least 0.9, where 1 is the maximum;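 further: activators raise reporter mRNA above DMSO so AC50 marks induction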); conditions: HepG2 Attagene TRANS-FACTORIAL CAR reporter
Sequence of Nuclear receptor subfamily 1 group I member 3 (Homo sapiens) (Q14994 whole entry, looked up, the tested form may be a part): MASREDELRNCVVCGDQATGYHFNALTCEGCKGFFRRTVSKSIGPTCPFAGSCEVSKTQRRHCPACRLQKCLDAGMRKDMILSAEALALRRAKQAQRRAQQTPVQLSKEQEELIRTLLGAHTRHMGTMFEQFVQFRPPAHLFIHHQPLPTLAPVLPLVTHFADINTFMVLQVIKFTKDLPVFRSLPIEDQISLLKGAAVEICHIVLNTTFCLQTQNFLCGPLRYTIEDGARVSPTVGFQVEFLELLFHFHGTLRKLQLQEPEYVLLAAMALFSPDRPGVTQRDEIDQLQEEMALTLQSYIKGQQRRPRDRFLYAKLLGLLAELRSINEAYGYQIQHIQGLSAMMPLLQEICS
How it was run: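 HepG2 cells transiently transfected with GAL4-UAS reporter units; TRANS format reads activity of exogenous chimeric NR-Gal4 protein. After 24 h dosing, reporter mRNA quantified by RT-PCR, 6-FAM labelling and capillary electrophoresis; gain of signal fitted against DMSO.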

Measured: AC50

CC(C)OC(=O)Nc1ccccc1
not listed: [8] | [9]
inactive: all other assays above

Oc1cccc2cccnc12
active: [7] 67.9 µM
inactive: [1] | [2] | [3] | [4] | [5] | [6] | [7]

Nc1ccc(-c2ccc(N)c(Cl)c2)cc1Cl
active: [7] 37.6 µM | [8] 2.04 µM
not listed: [4] | [9]
inactive: all other assays above

CCOP(=S)(OCC)SCSP(=S)(OCC)OCC
active: [7] 1.32 µM | [8] 3.88 µM
inactive: all other assays above

CC1(C)Cc2cccc(O)c2O1
not listed: [4] | [9]
inactive: all other assays above

Cn1sc(Cl)cc1=O
not listed: [9]
inactive: all other assays above

O=C1C(Cl)=C(Cl)C(=O)c2ccccc21
not listed: [4] | [9]
inactive: all other assays above

C=CC(=O)N(C)C
not listed: [8] | [9]
inactive: all other assays above

NC(=S)Nc1ccccc1
active: [8] 64.2 µM
not listed: [4] | [9]
inactive: all other assays above

CN(C)P(=O)(N(C)C)N(C)C
not listed: [9]
inactive: all other assays above

Fc1ccc(C2(Cn3cncn3)OC2c2ccccc2Cl)cc1 (configuration not stated)
active: [2] 27.3 µM | [7] 12.3 µM
not listed: [9]
inactive: all other assays above

O=[N+]([O-])c1c(Cl)c(Cl)cc(Cl)c1Cl
not listed: [9]
inactive: all other assays above

CCCCOCCOC(C)=O
not listed: [4] | [8] | [9]
inactive: all other assays above

ClCC(Cl)CCl
not listed: [8] | [9]
inactive: all other assays above

COc1ccc(C=O)cc1OC
active: [8] 58.6 µM
not listed: [7] | [9]
inactive: all other assays above

COc1ccccc1OC
not listed: [9]
inactive: all other assays above

OCc1ccco1
not listed: [4]
inactive: all other assays above

Nc1ccc(N=Nc2ccc(-c3ccc(N=Nc4c(S(=O)(=O)O)cc5cc(S(=O)(=O)O)c(N=Nc6ccccc6)c(O)c5c4N)cc3)cc2)c(N)c1
active: [8] 19.9 µM
inactive: all other assays above

ClC1(Cl)C2(Cl)C3(Cl)C4(Cl)C(Cl)(Cl)C5(Cl)C3(Cl)C1(Cl)C5(Cl)C24Cl (configuration not stated)
not listed: [8] | [9]
inactive: all other assays above

Clc1nc(Cl)nc(Cl)n1
not listed: [9]
inactive: all other assays above

Cc1ccccc1N
not listed: [7] | [8] | [9]
inactive: all other assays above

CCCCC(CC)CO[N+](=O)[O-] (configuration not stated)
active: [7] 143 µM
inactive: [1] | [2] | [3] | [5] | [6]

COP(=S)(OC)Oc1ccc(Sc2ccc(OP(=S)(OC)OC)cc2)cc1
active: [5] 57.7 µM | [6] 61.7 µM | [7] 9.75 µM
inactive: all other assays above

NC(=O)O
not listed: [4]
inactive: all other assays above

O=C(Cc1ccccc1)c1ccccc1
active: [8] 22.7 µM
not listed: [4]
inactive: all other assays above

OCC(O)CCl (configuration not stated)
not listed: [8] | [9]
inactive: all other assays above

O=Cc1cccc(Oc2ccccc2)c1
active: [8] 26.6 µM
inactive: all other assays above

CCCCCCCCSC(=O)Oc1cc(Cl)nnc1-c1ccccc1
active: [3] 124 µM | [4] 170 µM | [5] 71.3 µM | [6] 152 µM | [7] 100 µM
inactive: [1] | [2] | [8]

CCOC(=O)/C=C(C)/C=C/C[C@@H](C)CCCC(C)C
active: [2] 124 µM | [6] 47.4 µM
not listed: [8] | [9]
inactive: all other assays above

CCc1ccccc1C
not listed: [4] | [8] | [9]
inactive: all other assays above

CN(C)N=O
not listed: [8]
inactive: all other assays above

COc1cc2c(cc1OC)[C@@]13CCN4CC5=CCO[C@H]6CC(=O)N2[C@H]1[C@H]6[C@H]5C[C@H]43
not listed: [9]
inactive: all other assays above

CCC(C)(C)c1ccc(O)c(C(C)(C)CC)c1
active: [7] 15.9 µM | [9] 33.4 µM | [8] 33.4 µM
inactive: all other assays above

NNC(=S)NN
not listed: [9]
inactive: all other assays above

COc1cc(OC)nc(NC(=O)NS(=O)(=O)c2ncccc2C(=O)N(C)C)n1
active: [8] 77.8 µM
inactive: all other assays above
